High-throughput results: PubChem, National Center for Advancing Translational Sciences (NCATS)
Many of the other results were omitted from the sample, so hits are more common in it than they were.
Pf Dd2 inh = inhibitors of Plasmodium falciparum Dd2 growth; hit rate 4.3% among 120,000; P. falciparum Dd2 growth, SYBR Green, 72 h; Potency, µM (titrated, usually from 28.9 µM), without a hit: top-dose activity, negative = inhibition, usual class: inhibitors; active means well fitted inhibition curve with a large enough effect;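 further: plate controls were DMSO vehicle for no effect and reference drug for full effect; nearly all actives have a fitted effect of over 65% in size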
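Infected erythrocytes (Dd2, 0.3% parasitemia, 2.5% hematocrit final) are added to compound in RPMI-1640/Albumax II medium, grown 72 h at 37C in low oxygen, then lysed with saponin/Triton-X containing SYBR Green and read by fluorescence.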
Starred values were filed as active, the others as inactive; i = inactive; [ ] = another dose, or the depositor's remark. Potency means the concentration at half of the fitted maximal effect.

SMILES	Pf Dd2 inh
CN1CC(=O)N(c2ccc([N+](=O)[O-])cc2)Cc2c1ncnc2N1CCN(c2ncccn2)CC1	-3%
CCOc1ccc(C2C=C(c3cccc(OC)c3)Nc3nnnn32)cc1 (centres undefined)	i
CC1CCCCN1CCNC(=O)c1ccc(Cn2c(SCc3ccccc3)nc3cccnc32)cc1 (centres undefined)	5.6µM*
O=C(N[C@H]1CCN2C(=O)c3cc(/C=C/c4ccc(O)cc4)ccc3NC(=O)[C@H]12)c1cnccn1	-21%
CC1=C[C@@H](CNS(=O)(=O)c2cccs2)[C@H](C(C)C)C[C@H]1CC(=O)NCCN1CCOCC1	-12%
O=C(CN1CCCCCC1)N1C[C@@H](CO)[C@H](c2ccncc2)C1	29%
CCN(CC)c1ccc(C2Nc3ccccc3-c3cc(C)nn32)cc1 (centres undefined)	-26%
Cc1noc(C)c1-c1cnc(Nc2ccc(Cl)cn2)c2c1CCO2	-16%[44.1 µM]
COc1ccc(CN2CCC3(C2)C(=O)N(Cc2ccccc2)c2ccccc23)cc1 (centres undefined)	i
O=C(NCCc1noc(C2CC2)n1)C1CCC1	17%
COc1ccc(C(=O)N[C@@H]2CCC[C@@H]2C(=O)N2CCN(c3ncccn3)CC2)cn1	-14%
c1ccc(-c2nc(NCc3cc4n(n3)CCCNC4)c3ccccc3n2)cc1	7.9µM*
Cc1cc(C(=O)N[C@@H]2CN(Cc3ccccn3)C[C@H]2CN(C)C)n[nH]1	19%
CCN1C(=O)C2CC3(CCN(S(=O)(=O)c4cccc(OC)c4)CC3)CN2C1=O (centres undefined)	-22%
O=C(O)CC1(CC(=O)N[C@H]2CO[C@H]3[C@@H]2OC[C@H]3O)CCCC1	-17%[44.1 µM]
CC(C)NC(=O)N1CCCCCC1CN1CCOCC1 (centres undefined)	i
COc1ccc(Nc2nccc3c(=O)cc(N4CCOCC4)oc23)cn1	i
Cc1cccc(N2C(=O)CSC23C(=O)N(CC(=O)Nc2cccc(Cl)c2)c2ccccc23)c1 (centres undefined)	14µM*
Cc1ccc(C)c(-c2nc(Cn3c(=O)cc(-c4ccccc4)c4c(C)nn(C)c43)c(C)o2)c1	43%
Cc1ccc(-n2cc(CN3CCCCC3C(N)=O)c(-c3cccc(C)c3)n2)cc1 (centres undefined)	11µM*
CCCN(CCC)C(=O)C1COC2(CCC(C)CC2)N1C(=O)c1ccccc1F (centres undefined)	i
Cc1ccc(C)c(N2CCN(S(=O)(=O)c3cc(Br)cc4c3N(C(=O)C3CC3)CC4)CC2)c1	49%
Cc1cccc(C)c1NC(=O)c1nc(S(C)(=O)=O)ncc1N(Cc1ccc(F)cc1)Cc1ccco1	-23%
Cc1ccc(-c2nnc([C@H]3CCN(C(=O)NC4CCCCC4)C3)o2)cc1	i
COc1ccc(C(=O)N[C@@H]2CCC[C@@H]2C(=O)N2CCN(c3cc(C)ccc3C)CC2)cc1	5µM*
SMILES	Pf Dd2 inh
O=C(Cc1ccccc1)Nc1sc2c(c1C(=O)Nc1ccccc1Cl)CCC2	i
Cc1ccc(NC(=O)c2ccc3c(c2)N(S(C)(=O)=O)CC3)cc1	i
CC(=O)Nc1ccc(C2(C(=O)NCc3cc(F)cc(F)c3)CCCCC2)cc1	-2%
CC(C)c1noc(-c2cccn3c(CNC(=O)c4c(F)cccc4F)nnc23)n1	-17%
O=C(c1ccc(F)cc1)c1cn(Cc2ccccc2F)c2cc3c(cc2c1=O)OCCO3	61%[5.79 µM]
FC(F)(F)Oc1cccc(CN2CCNc3cc(Nc4cccnc4)ncc3C2)c1	5µM*
Cc1cccc(N2CCN(c3nc4ccccc4c4nc(-c5cccnc5)nn34)CC2)c1C	14%
Cc1ccncc1C(=O)N1CCOc2c(O)cc(-c3ccccc3C)cc2C1	-9%
CC(C)(C)CC(=O)N[C@H]1C[C@@](O)(C(=O)NCC(N)=O)C[C@@H](O)[C@@H]1O	12%[44.1 µM]
c1cncc(C2=NOC3(CCN(CC4CCCCC4)CC3)C2)c1	22%
COCCO[C@H]1C(=O)N(C2CCN(C(=O)c3sc(C)nc3C)CC2)[C@H]1c1ccncc1	-7%
Cc1noc(C)c1S(=O)(=O)N1CCCC(Cc2nncn2CC2CC2)C1 (centres undefined)	10%
Cc1cc(C)c(Cn2c(=O)n(Cc3ccccc3)c(=O)c3c(C)c(C)sc32)c(C)c1	65%
O=C(N[C@@H]1CN(Cc2ccoc2)C[C@H]1CO)c1cccnc1	4%
CN(C)CCN1CCCN(C(=O)CCc2ccccc2)c2ccccc21	7.1µM*
COC1C(=O)N(c2cccc(F)c2)C12CCN(C(=O)CCc1c[nH]c3ccccc13)CC2 (centres undefined)	7.9µM*
CCCn1c(C)cnc1CC1CCCN(S(=O)(=O)CCC)C1 (centres undefined)	-11%
c1csc(CN2Cc3[nH]cnc3C[C@H]2c2nc(-c3ccncc3)no2)c1	i
O=C(Cn1c(=O)c2c(n1Cc1ccccc1)CN(Cc1ccccc1)CC2)NCc1ccc(F)cc1	i
COc1cccc(CN2Cc3nc(Oc4ccccc4)ccc3OCC2=O)c1	i
O=C1c2c(nc(COc3cccc(Cl)c3)n2Cc2ccccc2)NCCN1CCOc1ccccc1	-22%
CN(C)C[C@@H]1CN(C)C[C@H]1N	i
CCc1nc2c(c(-c3ccc(Cl)cc3)n1)CN(C(=O)COC)CC2	2%
